Measurements taken from ChEMBL document CHEMBL1961873, “Compounds: GSK PKIS; Assays: Nanosyn kinase panel” (2012).

Assays:
[1] = biological target: T1, Aurora kinase A (Homo sapiens) (UniProt O14965); details: at 1 µM;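 note: values are mean percent inhibition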
T1 sequence (whole entry): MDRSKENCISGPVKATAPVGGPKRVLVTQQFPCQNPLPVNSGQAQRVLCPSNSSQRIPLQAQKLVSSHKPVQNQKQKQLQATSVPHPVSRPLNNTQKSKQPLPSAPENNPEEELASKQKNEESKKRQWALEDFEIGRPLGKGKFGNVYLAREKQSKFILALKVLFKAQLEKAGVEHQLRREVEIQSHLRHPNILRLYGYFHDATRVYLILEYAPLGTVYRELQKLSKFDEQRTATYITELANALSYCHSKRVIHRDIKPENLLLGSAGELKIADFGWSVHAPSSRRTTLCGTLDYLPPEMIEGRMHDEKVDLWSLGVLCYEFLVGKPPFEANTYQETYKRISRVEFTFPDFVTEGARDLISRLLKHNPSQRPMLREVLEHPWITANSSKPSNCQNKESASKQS

[2] = biological target: Aurora kinase B (Homo sapiens) (UniProt Q96GD4); details: at 0.1 µM
[3] = biological target: Aurora kinase B (Homo sapiens) (UniProt Q96GD4); details: at 1 µM
[4] = biological target: T2, Aurora kinase C (Homo sapiens) (UniProt Q9UQB9); details: at 0.1 µM
T2 sequence (whole entry): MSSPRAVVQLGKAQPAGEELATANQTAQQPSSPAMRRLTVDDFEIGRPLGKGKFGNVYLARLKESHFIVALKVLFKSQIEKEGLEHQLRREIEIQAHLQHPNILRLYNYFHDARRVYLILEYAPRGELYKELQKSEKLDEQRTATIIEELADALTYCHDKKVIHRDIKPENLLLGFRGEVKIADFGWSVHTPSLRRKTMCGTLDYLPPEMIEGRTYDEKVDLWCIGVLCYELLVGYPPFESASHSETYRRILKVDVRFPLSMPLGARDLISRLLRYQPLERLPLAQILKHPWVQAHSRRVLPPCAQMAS

[5] = biological target: T2, Aurora kinase C (Homo sapiens); details: at 1 µM
[6] = biological target: Serine/threonine-protein kinase 10 (Homo sapiens) (UniProt O94804); details: at 0.1 µM
[7] = biological target: Serine/threonine-protein kinase 10 (Homo sapiens) (UniProt O94804); details: at 1 µM
[8] = biological target: T3, Mitogen-activated protein kinase kinase kinase kinase 2 (Homo sapiens) (UniProt Q12851); details: at 0.1 µM
T3 sequence (whole entry): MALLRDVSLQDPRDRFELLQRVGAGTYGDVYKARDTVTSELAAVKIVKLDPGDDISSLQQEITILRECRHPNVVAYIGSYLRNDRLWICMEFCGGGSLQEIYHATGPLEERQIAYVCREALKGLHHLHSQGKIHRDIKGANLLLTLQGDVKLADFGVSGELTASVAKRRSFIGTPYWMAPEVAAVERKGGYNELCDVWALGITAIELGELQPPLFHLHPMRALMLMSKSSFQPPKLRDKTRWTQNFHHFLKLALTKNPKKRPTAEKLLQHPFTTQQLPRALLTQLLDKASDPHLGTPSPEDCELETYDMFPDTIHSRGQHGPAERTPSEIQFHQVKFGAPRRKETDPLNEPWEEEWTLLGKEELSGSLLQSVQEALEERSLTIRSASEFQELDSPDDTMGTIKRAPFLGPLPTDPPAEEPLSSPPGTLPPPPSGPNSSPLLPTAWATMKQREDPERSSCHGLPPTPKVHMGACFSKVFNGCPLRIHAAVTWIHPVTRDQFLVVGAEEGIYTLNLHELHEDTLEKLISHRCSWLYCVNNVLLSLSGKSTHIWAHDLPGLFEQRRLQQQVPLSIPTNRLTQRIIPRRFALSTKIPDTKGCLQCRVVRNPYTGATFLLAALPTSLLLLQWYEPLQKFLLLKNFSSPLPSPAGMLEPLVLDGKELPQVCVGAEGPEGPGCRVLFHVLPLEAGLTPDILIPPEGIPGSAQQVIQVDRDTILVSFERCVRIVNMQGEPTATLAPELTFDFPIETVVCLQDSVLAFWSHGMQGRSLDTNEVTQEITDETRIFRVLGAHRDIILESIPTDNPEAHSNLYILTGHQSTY

[9] = biological target: T3, Mitogen-activated protein kinase kinase kinase kinase 2 (Homo sapiens); details: at 1 µM
[10] = biological target: Mitogen-activated protein kinase kinase kinase kinase 4 (Homo sapiens) (UniProt O95819); details: at 0.1 µM
[11] = biological target: Mitogen-activated protein kinase kinase kinase kinase 4 (Homo sapiens) (UniProt O95819); details: at 1 µM
[12] = biological target: Dual specificity mitogen-activated protein kinase kinase 1 (Homo sapiens) (UniProt Q02750); details: at 0.1 µM
[13] = biological target: Dual specificity mitogen-activated protein kinase kinase 1 (Homo sapiens) (UniProt Q02750); details: at 1 µM
[14] = biological target: Misshapen-like kinase 1 (Homo sapiens) (UniProt Q8N4C8); details: at 0.1 µM
[15] = biological target: Misshapen-like kinase 1 (Homo sapiens) (UniProt Q8N4C8); details: at 1 µM
[16] = biological target: T4, Serine/threonine-protein kinase 4 (Homo sapiens) (UniProt Q13043); details: at 0.1 µM
T4 sequence (whole entry): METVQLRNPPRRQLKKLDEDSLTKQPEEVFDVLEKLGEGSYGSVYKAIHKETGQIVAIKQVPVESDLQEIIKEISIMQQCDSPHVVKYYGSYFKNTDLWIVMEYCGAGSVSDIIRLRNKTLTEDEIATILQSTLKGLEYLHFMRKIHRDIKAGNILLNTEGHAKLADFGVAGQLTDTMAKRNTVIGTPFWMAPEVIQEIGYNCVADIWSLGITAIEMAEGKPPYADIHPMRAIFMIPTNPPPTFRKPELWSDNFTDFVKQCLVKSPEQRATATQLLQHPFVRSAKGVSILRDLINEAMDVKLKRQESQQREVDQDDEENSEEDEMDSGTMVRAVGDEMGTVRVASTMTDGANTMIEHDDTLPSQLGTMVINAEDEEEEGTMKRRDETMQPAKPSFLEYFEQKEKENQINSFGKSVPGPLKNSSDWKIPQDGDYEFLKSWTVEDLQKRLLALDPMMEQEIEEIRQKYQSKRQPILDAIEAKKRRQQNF

[17] = biological target: T4, Serine/threonine-protein kinase 4 (Homo sapiens); details: at 1 µM
[18] = biological target: T5, Serine/threonine-protein kinase 3 (Homo sapiens) (UniProt Q13188); details: at 0.1 µM
T5 sequence (whole entry): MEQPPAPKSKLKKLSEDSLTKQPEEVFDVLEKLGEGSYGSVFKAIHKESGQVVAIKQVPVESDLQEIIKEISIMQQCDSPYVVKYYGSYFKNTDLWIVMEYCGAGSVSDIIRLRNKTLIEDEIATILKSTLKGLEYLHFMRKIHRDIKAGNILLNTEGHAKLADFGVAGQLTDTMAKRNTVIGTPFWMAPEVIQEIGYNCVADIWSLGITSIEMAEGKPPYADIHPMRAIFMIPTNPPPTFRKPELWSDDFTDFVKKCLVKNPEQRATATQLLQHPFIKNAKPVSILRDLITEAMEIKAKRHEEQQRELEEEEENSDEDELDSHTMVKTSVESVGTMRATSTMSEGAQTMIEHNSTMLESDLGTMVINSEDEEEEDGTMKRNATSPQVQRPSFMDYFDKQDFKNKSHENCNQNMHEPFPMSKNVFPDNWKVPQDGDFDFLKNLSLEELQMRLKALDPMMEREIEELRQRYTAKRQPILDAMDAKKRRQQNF

[19] = biological target: T5, Serine/threonine-protein kinase 3 (Homo sapiens); details: at 1 µM
[20] = biological target: Serine/threonine-protein kinase 26 (Homo sapiens) (UniProt Q9P289); details: at 0.1 µM
Serine/threonine-protein kinase 26 (Homo sapiens), sequence (Q9P289 2-416 limits assumed): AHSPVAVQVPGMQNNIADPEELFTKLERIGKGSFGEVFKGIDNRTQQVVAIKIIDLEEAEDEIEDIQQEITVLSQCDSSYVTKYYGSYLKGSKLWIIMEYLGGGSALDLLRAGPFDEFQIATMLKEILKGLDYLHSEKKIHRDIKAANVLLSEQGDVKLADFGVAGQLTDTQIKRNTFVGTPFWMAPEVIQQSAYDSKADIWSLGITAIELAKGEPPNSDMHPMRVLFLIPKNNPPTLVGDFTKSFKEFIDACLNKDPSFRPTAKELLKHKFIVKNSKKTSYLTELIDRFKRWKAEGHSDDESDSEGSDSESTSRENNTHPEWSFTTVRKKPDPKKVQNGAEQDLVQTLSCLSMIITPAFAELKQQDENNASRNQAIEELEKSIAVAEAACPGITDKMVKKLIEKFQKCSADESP

Dual specificity mitogen-activated protein kinase kinase 1 (Homo sapiens), sequence (Q02750 whole entry): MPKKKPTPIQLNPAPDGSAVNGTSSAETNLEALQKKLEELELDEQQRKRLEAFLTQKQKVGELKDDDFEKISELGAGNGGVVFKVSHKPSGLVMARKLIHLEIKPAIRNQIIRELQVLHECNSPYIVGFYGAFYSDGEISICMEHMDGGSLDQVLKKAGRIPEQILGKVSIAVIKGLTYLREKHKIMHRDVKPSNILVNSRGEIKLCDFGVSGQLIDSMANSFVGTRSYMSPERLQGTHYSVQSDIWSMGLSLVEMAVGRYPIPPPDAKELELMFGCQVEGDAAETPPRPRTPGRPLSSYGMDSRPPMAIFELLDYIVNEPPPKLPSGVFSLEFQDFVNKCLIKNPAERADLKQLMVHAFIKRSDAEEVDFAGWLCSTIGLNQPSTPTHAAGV
Mitogen-activated protein kinase kinase kinase kinase 4 (Homo sapiens), sequence (O95819 2-1239 limits assumed): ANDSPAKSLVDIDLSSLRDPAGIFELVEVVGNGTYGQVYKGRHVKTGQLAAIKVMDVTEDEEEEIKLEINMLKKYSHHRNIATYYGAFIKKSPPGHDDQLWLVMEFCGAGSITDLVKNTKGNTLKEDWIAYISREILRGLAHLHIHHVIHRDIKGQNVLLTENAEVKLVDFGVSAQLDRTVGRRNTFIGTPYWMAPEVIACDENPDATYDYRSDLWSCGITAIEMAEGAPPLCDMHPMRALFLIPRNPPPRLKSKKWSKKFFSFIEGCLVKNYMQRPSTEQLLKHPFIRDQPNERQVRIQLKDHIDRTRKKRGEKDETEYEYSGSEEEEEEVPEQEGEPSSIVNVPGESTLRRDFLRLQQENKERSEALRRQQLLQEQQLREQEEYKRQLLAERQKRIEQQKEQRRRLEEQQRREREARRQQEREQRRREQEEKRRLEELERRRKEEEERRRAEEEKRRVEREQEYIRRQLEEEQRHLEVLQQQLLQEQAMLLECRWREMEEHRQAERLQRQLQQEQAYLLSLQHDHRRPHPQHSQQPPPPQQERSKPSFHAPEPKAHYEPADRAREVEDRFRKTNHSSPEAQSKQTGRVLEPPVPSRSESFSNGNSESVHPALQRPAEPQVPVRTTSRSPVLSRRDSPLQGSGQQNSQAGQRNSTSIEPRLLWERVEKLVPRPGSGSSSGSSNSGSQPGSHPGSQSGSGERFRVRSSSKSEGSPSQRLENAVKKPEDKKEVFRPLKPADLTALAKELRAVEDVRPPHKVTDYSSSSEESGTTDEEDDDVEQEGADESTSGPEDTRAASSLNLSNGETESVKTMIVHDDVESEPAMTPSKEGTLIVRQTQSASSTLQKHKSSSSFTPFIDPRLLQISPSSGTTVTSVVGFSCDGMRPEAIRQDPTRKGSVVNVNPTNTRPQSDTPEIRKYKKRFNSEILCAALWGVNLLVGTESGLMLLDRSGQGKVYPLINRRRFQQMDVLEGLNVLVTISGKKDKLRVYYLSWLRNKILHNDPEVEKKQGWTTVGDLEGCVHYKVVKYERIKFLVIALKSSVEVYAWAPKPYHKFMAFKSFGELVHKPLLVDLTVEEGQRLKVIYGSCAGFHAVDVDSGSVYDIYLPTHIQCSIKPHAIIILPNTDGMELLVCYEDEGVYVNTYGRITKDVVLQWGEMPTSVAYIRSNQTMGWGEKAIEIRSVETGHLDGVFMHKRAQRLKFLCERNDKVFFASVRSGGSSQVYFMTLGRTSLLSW
Serine/threonine-protein kinase 10 (Homo sapiens), sequence (O94804 whole entry, looked up): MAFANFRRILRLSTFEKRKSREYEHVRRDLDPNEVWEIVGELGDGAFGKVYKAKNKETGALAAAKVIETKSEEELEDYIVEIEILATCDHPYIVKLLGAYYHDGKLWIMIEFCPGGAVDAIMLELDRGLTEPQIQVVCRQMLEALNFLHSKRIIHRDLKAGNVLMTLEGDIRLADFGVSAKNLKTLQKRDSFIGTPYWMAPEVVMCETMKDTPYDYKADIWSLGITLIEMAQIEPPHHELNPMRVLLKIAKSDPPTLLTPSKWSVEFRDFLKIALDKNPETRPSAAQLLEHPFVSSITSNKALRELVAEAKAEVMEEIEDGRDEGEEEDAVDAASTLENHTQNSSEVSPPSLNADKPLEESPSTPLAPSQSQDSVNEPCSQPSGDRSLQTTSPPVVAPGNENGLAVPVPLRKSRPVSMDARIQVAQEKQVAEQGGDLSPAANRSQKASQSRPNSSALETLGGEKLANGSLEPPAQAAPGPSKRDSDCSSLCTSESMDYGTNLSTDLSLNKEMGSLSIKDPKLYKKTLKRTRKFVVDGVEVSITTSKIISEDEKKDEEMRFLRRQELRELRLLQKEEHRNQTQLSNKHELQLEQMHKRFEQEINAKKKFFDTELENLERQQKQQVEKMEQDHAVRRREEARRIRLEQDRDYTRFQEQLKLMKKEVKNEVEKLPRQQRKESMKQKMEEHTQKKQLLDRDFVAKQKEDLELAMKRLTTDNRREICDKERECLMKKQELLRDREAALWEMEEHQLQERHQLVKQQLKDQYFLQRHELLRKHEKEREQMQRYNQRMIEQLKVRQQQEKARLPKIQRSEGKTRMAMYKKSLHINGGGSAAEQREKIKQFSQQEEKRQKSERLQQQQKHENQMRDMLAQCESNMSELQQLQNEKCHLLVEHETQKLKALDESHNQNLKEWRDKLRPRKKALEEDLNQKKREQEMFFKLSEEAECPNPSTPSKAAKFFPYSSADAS
Aurora kinase B (Homo sapiens), sequence (Q96GD4 whole entry): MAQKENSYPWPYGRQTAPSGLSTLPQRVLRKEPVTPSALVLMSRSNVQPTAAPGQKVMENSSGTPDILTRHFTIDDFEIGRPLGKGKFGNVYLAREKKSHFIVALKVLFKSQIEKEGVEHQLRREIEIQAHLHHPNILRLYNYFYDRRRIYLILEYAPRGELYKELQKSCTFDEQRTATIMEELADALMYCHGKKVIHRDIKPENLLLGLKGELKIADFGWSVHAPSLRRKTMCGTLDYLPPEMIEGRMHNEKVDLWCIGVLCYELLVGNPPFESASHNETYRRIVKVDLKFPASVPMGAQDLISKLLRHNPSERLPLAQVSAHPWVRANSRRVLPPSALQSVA
Misshapen-like kinase 1 (Homo sapiens), sequence (Q8N4C8 whole entry, looked up): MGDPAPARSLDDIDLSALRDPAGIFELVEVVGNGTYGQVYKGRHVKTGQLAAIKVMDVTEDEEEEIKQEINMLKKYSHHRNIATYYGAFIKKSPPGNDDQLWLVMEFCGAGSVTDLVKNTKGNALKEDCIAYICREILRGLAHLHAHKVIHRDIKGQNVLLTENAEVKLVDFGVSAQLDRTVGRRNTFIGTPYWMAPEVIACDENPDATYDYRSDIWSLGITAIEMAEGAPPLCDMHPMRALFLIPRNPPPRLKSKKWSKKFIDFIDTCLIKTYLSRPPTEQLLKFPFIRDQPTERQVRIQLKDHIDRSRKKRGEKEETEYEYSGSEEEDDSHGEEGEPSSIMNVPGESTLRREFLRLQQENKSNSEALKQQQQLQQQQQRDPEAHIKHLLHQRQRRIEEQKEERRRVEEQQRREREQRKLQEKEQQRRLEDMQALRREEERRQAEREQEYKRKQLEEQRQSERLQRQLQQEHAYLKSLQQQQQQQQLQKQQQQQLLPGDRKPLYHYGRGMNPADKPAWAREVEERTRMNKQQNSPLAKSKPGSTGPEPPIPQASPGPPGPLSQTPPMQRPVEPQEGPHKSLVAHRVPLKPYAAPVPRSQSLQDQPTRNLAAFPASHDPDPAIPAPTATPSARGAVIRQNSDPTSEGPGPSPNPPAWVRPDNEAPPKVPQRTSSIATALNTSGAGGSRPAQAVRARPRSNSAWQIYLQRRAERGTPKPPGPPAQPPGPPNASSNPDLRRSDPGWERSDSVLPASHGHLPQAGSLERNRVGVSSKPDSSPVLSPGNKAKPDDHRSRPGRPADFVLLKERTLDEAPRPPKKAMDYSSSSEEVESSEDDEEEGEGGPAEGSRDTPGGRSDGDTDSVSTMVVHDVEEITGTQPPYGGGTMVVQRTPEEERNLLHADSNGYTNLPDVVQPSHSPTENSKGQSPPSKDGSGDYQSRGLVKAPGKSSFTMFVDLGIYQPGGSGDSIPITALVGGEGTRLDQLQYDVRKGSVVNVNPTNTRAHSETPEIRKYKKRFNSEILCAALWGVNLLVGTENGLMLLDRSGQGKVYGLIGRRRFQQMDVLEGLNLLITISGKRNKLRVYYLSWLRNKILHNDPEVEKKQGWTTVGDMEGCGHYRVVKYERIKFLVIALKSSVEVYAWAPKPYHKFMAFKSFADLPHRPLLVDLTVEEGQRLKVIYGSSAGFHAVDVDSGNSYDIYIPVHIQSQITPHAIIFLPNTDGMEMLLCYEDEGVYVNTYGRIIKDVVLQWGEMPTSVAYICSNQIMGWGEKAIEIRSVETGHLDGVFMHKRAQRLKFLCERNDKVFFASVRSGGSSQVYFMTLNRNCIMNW

Compound | inhibition [1] [%] | inhibition [2] [%] | inhibition [3] [%] | inhibition [4] [%] | inhibition [5] [%] | inhibition [6] [%] | inhibition [7] [%] | inhibition [8] [%] | inhibition [9] [%] | inhibition [10] [%] | inhibition [11] [%] | inhibition [12] [%] | inhibition [13] [%] | inhibition [14] [%] | inhibition [15] [%] | inhibition [16] [%] | inhibition [17] [%] | inhibition [18] [%] | inhibition [19] [%] | inhibition [20] [%]
c1cnn2ncc(-c3ccnc(NCCCN4CCOCC4)n3)c2c1 | 8.82 | 2.38 | 5.43 | -0.51 | 1.86 | 4.84 | 1.98 | -0.2 | 1.94 | 4.7 | 8.87 | 4.91 | 3.9 | 4.95 | 12.1 | 2.04 | 1.9 | 3.76 | 2.29 | -1.84
COc1cc(Nc2ncc(-c3ccccc3)o2)cc(OC)c1 | 30.3 | 5 | 19.7 | 3.27 | 29.6 | 8.54 | 12.9 | 0.95 | 7.2 | 7.08 | 18.8 | 4.41 | 3.91 | 8.63 | 19.5 | 3.72 | 6.2 | 6.11 | 6.9 | -1.04
COc1cccc(Nc2nccc(-c3cnn4ncccc34)n2)c1 | 86.4 | 26.7 | 72.3 | 33.2 | 97.3 | 4.01 | 17.4 | 17.1 | 60.1 | 14.8 | 63.2 | 3.11 | 29.1 | 11.1 | 57.6 | 6.23 | 30 | 5.37 | 24.6 | 1.55
COc1cc2c(cc1Nc1nc(Nc3cccc(F)c3C(N)=O)c3cc[nH]c3n1)N(C(=O)CN1CCN(C(C)C)CC1)CC2 | 0.34 | 1.62 | 2.41 | -0.27 | 3.25 | 2.03 | 5.12 | 1.69 | 11.3 | 0.45 | 3.14 | 0.13 | 4.11 | 3.15 | 3.43 | 0.17 | 3.77 | 2.26 | 2.65 | 1.63
Cc1ccc(-c2cc3c(NC(=O)C4CC4)ncnc3o2)cc1 | 15.8 | 5.78 | 17.5 | 2.4 | 19.2 | 2.34 | 15.1 | 0.9 | 2.12 | 6.07 | 8.27 | 3.02 | 3.21 | 6.35 | 8.16 | 6.14 | 7.49 | 5.64 | 4.87 | -2.57
